# Activity calls are given as the source filed them. Unless noted, no rule for the calls is given here.
# What was measured:
# [1] = compound effects on lung adenocarcinoma cell viability – A549, calcein-AM fluorescence, 48 h, basal, profiling panel (AID 1162); conditions: higher = more signal; also: test concentration not given here
# [2] = compound effects on differentiated 3T3-L1 adipocyte viability – cell-based, 3T3-L1 adipocytes, calcein-AM fluorescence, 48 h, basal, profiling panel (AID 1163); conditions: 3T3-L1 adipocytes viability, higher = more signal; also: test concentration not given here
# [3] = compound effects on hepatocellular carcinoma cell viability – HepG2, calcein-AM fluorescence, 48 h, basal, profiling panel (AID 1164); conditions: higher = more signal; also: test concentration not given here
# [4] = compound effects on multiple myeloma cell viability – MM1S, calcein-AM fluorescence, 48 h, basal, profiling panel (AID 1165); conditions: higher = more signal; also: test concentration not given here
# [5] = calcein-AM signal in unstimulated myeloma cells – cell-based, calcein-AM fluorescence, 48 h, PK04 Diversity Set, profiling panel (AID 1166); conditions: RPMI8226 myeloma viability, higher = more signal;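 also: cells grown under basal conditions without added stimulus; test concentration not given here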
# [6] = JC-1 mitochondrial signal, unstimulated HepG2 cells – cell-based, JC-1 fluorescence, 24 h, 100 nL compound, profiling panel (AID 1167); conditions: HepG2 mitochondrial potential, higher = more signal; also: test concentration not given here
# [7] = JC-1 mitochondrial signal, unstimulated adipocytes – cell-based, JC-1 fluorescence, 3T3-L1 adipocytes, 24 h, 100 nL compound, profiling panel (AID 1168); conditions: JC-1 mitochondrial fluorescence, higher = more signal, called active from +8 up or from −8 down; also: test concentration not given here
# [8] = JC-1 mitochondrial signal, unstimulated myeloma cells – cell-based, JC-1 fluorescence, RPMI8226, 24 h, 100 nL compound, profiling panel (AID 1169); conditions: JC-1 mitochondrial potential fluorescence, higher = more signal; also: test concentration not given here
# [9] = JC-1 mitochondrial signal, unstimulated MM1S myeloma – cell-based, JC-1 fluorescence, 24 h, 100 nL compound, profiling panel (AID 1170); conditions: MM1S mitochondrial potential, higher = more signal; also: test concentration not given here
# [10] = resazurin metabolic signal in A549 cells – cell-based, resazurin fluorescence, 24 h, PK04 Diversity Set, profiling panel (AID 1171); conditions: A549 viability, higher = more signal, called active from +8 up or from −8 down; also: test concentration not given here
# [11] = resazurin metabolic signal in HepG2 cells – cell-based, resazurin fluorescence, 24 h, PK04 Diversity Set, profiling panel (AID 1172); conditions: HepG2 viability, higher = more signal; also: test concentration not given here
# [12] = budding yeast growth changes without added modifier – OD600, strain BY4716, 24 h, basal condition, primary screen (AID 1173); conditions: S. cerevisiae BY4716 growth, OD600, 24 h; higher = more signal, called active from +8 up or from −8 down
# [13] = viability profiling in MM1S myeloma cells – cell-based, resazurin fluorescence, basal, 24 h, PK04 Diversity Set, profiling panel (AID 1174); conditions: higher = more signal, called active from +8 up or from −8 down; also: test concentration not given here
# [14] = target: Dihydroorotate dehydrogenase (quinone), mitochondrial (Plasmodium falciparum (isolate 3D7)) (UniProt Q08210); experiment: inhibition of P. falciparum DHODH – biochemical, C-terminal His tag, absorbance 600 nm, primary screen (AID 1175); conditions: PfDHODH enzyme, DCIP absorbance 600 nm; higher = more signal, called active from +8 up or from −8 down;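 also: recombinant parasite enzyme with a five histidine tag at its C terminus; test concentration not given here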
# [15] = inhibition of PAO1 biofilm formation – strain PAO1, LB-PBS medium, absorbance 600 nm, primary screen (AID 1176); also: test concentration not given here; conditions: P. aeruginosa PAO1 growth/biofilm, A600, 12 h; higher = more signal
# [16] = growth modulation of vineyard yeast isolate – strain RM11-1a, OD600, basal, 24 h, primary screen (AID 1177);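 also: cultures grown under basal conditions with no added stressor; test concentration not given here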; conditions: S. cerevisiae RM11-1a growth, OD600, 24 h; higher = more signal, called active from +8 up or from −8 down
# [17] = growth of efflux-deficient E. coli DRC39 – strain DRC39, OD650, 24 h, E. coli filamentation inducers, primary screen (AID 1178);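 also: growth measured as culture turbidity by optical density at 650 nm; test concentration not given here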; conditions: E. coli DRC39 acrAB, higher = more signal, called active from +8 up or from −8 down
# [18] = growth of efflux-deficient E. coli DRC39 – strain DRC39, OD650, 48 h, E. coli filamentation inducers, primary screen (AID 1179);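 also: screen aims at cell division blockers that make cells filament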; conditions: E. coli DRC39 delta-acrAB growth, higher = more signal, called active from +8 up or from −8 down
# [19] = viability profiling in RPMI8226 myeloma cells – cell-based, resazurin fluorescence, basal, 24 h, PK04 Diversity Set, profiling panel (AID 1180); conditions: higher = more signal;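 also: RPMI8826 multiple myeloma cell line at 5000 cells per well; test concentration not given here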
# [20] = target: E3 ubiquitin-protein ligase XIAP (Homo sapiens) (UniProt P98170); experiment: small molecules binding XIAP protein – biophysical, small-molecule microarray, fluorescence 635 nm, primary screen (AID 1181); conditions: higher = more signal;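 also: score merges 667 nm emission and signal to noise over triplicate slides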
# E3 ubiquitin-protein ligase XIAP (Homo sapiens), sequence (P98170 whole entry, looked up): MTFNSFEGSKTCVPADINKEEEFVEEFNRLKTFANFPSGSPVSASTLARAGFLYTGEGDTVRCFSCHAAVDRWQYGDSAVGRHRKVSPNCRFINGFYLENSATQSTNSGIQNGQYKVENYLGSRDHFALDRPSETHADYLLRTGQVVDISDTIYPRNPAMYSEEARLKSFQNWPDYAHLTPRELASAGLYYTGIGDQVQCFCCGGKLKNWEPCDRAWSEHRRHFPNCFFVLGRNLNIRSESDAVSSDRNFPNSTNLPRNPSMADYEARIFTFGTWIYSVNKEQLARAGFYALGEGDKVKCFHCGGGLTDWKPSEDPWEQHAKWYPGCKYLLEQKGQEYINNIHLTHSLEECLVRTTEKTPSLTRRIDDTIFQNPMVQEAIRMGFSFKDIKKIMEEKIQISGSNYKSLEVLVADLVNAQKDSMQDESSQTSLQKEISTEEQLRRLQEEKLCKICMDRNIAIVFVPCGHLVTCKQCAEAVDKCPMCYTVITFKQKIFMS
# Dihydroorotate dehydrogenase (quinone), mitochondrial (Plasmodium falciparum (isolate 3D7)), sequence (Q08210 whole entry, looked up): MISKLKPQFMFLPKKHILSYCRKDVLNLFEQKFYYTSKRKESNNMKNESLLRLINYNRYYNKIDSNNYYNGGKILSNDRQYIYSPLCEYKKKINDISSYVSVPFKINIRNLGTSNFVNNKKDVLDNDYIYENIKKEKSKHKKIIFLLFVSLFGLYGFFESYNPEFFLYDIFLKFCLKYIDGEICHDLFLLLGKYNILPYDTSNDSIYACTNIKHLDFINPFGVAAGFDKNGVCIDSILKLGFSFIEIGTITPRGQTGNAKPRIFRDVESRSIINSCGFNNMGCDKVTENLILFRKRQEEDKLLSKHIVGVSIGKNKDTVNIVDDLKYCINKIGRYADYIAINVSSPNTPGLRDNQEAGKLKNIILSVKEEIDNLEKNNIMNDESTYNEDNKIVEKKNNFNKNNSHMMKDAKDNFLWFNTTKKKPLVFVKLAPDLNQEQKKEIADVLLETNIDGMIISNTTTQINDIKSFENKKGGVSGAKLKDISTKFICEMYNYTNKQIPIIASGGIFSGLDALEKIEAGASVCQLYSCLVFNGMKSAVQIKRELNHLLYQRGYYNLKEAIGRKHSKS
SMILES,z-score [1],z-score [2],z-score [3],z-score [4],z-score [5],z-score [6],z-score [7],z-score [8],z-score [9],z-score [10],z-score [11],z-score [12],z-score [13],composite z-score [14],z-score [15],z-score [16],z-score [17],z-score [18],z-score [19],composite z-score [20]
C=C(COC)C(=O)CC[C@H](OC(C)=O)c1ccc(CO)o1,0.0053,0.972,-0.582,0.657,1.76,0.378,-0.587 (inactive),-0.563,-0.434,0.642 (inactive),0.815,-0.111 (inactive),0.324 (inactive),-1.28 (inactive),-0.517 (inactive),-1.28 (inactive),0.581 (inactive),0.117 (inactive),0.875,0.194
CC[C@@H](O[Si](C#C[Si](C(C)C)(C(C)C)C(C)C)(C(C)C)C(C)C)c1cn([C@H](CO)Cc2ccccc2)nn1,-0.28,-1.04,0.928,0.297,0.944,0.74,-0.123 (inactive),-0.0761,-0.757,0.194 (inactive),1.03,1.79 (inactive),0.604 (inactive),-0.572 (inactive),0.183 (inactive),0.959 (inactive),-0.316 (inactive),0.413 (inactive),1.24,-0.207
C[C@]1(C(=O)O)c2ccccc2C(=O)N(Cc2cc(C(F)(F)F)cc(C(F)(F)F)c2)[C@H]1c1ccc(CO)cc1,-0.557,0.261,-0.164,-0.103,-0.329,-0.244,-0.107 (inactive),-0.117,-0.468,0.449 (inactive),0.341,0.0491 (inactive),0.385 (inactive),-0.979 (inactive),-0.0528 (inactive),-0.161 (inactive),-0.124 (inactive),-0.515 (inactive),0.306,-0.173
COCCOC(=O)N1C(=O)[C@@]2(c3ccccc31)[C@H](C(=O)Nc1nc3ccccc3s1)[C@H]1C(=O)O[C@H](c3ccccc3)[C@H](c3ccccc3)N1[C@@H]2c1ccccc1OCCO,-0.905,0.679,-0.899,-0.975,-1.48,-2.27,2.21 (inactive),-0.796,-0.61,0.101 (inactive),-0.49,2.38 (inactive),-0.304 (inactive),1.38 (inactive),2.9 (inactive),2.25 (inactive),0.0795 (inactive),-0.315 (inactive),-0.236,0.0245
O=C1O[C@H](c2ccccc2)[C@H](c2ccccc2)N2[C@H]1[C@@H](C(=O)N1CCCCCCC1)[C@]1(C(=O)Nc3ccc(C#CCCO)cc31)[C@H]2c1ccc(O)cc1,1.53,0.0496,1.22,-0.149,0.0392,0.638,0.547 (inactive),-0.146,-0.979,0.798 (inactive),0.546,0.206 (inactive),1.33 (inactive),-0.328 (inactive),0.93 (inactive),0.66 (inactive),0.783 (inactive),0.721 (inactive),0.838,2.21
C[N+](C)(C)CCCC[C@@H]1NC(=O)[C@H]2C[C@@H](C(=O)NCCCCCN)[C@@H](c3ccc(O)cc3)N2C1=O,2.02,0.727,-0.224,-1.68,-0.145,1.66,-0.359 (inactive),0.144,-0.292,0.78 (inactive),0.372,-0.589 (inactive),0.715 (inactive),-1.86 (inactive),-1.14 (inactive),-0.683 (inactive),0.553 (inactive),0.751 (inactive),1.24,0.0017
C=CCNC(=O)[C@@H]1[C@H]2C(=O)O[C@H](c3ccccc3)[C@H](c3ccccc3)N2[C@H](c2ccc(OCCO)cc2)[C@@]12C(=O)Nc1ccc(C#CC3=CCCCC3)cc12,-1.25,0.73,-1.18,-2.12,-2.66,-1.11,-0.194 (inactive),-1.19,-1.24,-1.49 (inactive),-0.411,0.899 (inactive),-2.16 (inactive),0.106 (inactive),2.29 (inactive),2.01 (inactive),-0.972 (inactive),-0.563 (inactive),-2.96,-0.178
C=C(C(=O)CC[C@@H](OC(=O)c1cccnc1)c1cccc(OCCO)c1)C(C)C,0.281,0.568,1.19,-1.27,-0.855,-0.0539,-0.227 (inactive),-0.706,-0.928,0.508 (inactive),0.38,-0.58 (inactive),-0.667 (inactive),-1.33 (inactive),0.33 (inactive),-1.3 (inactive),0.863 (inactive),0.816 (inactive),-1.34,0.127
COc1ccc([Si](C)(C)[C@H]2[C@H](CC(=O)N3CCC[C@H]3CO)O[C@@]3(C(=O)N(Cc4cccc(N5CCCCC5=O)c4)c4ccccc43)[C@@H]2C)cc1,0.239,0.112,-0.134,-2.65,-3.15,2.8,0.0592 (inactive),-0.893,0.286,0.423 (inactive),0.276,-0.953 (inactive),-0.0453 (inactive),-3.28 (inactive),-0.234 (inactive),0.64 (inactive),0.957 (inactive),0.965 (inactive),-0.185,-0.0126
O=C1NC(=O)C2C1C=CC(C(O)C(O)CO)N2Nc1ccccn1 (stereo not given),0.159,-0.28,2.19,0.434,0.476,0.361,0.117 (inactive),-0.627,0.123,-1.65 (inactive),-0.908,0.802 (inactive),-0.872 (inactive),-0.683 (inactive),1.11 (inactive),-0.645 (inactive),-0.0259 (inactive),0.61 (inactive),-0.885,-0.195
CCCCC(=C=CC[C@@H](O)c1ccccc1OCCO)C[C@@H](O)c1ccccn1,-0.158,-0.48,0.242,-0.35,-0.84,-0.16,0.341 (inactive),0.495,-0.179,0.756 (inactive),0.687,-1.72 (inactive),0.538 (inactive),-7.64 (inactive),0.354 (inactive),-0.506 (inactive),1.04 (inactive),0.52 (inactive),0.805,-0.287
COC(=O)[C@@]1(Cc2ccc(F)cc2)[C@H]2c3cc(C(=O)N(C)C)n(Cc4cccc5ccccc45)c3C[C@H]2CN1C(=O)c1ccccc1,-0.994,-0.296,0.156,-0.0591,-0.489,-0.0443,-2.25 (inactive),-0.207,-0.774,0.0731 (inactive),-0.488,1.91 (inactive),-1.32 (inactive),-0.0341 (inactive),1.75 (inactive),1.75 (inactive),-0.609 (inactive),-0.707 (inactive),-1.04,1.6
CO[C@H]1O[C@H](CO)[C@@H](OC(=O)Nc2cccc(F)c2)[C@H](OC(=O)Nc2ccc3c(c2)OCO3)[C@@H]1OC(=O)Nc1ccc2c(c1)OCO2,-1.33,0.726,-1.07,-1.49,-1.74,-0.96,-0.672 (inactive),-0.571,-0.964,-1.47 (inactive),-0.705,1.38 (inactive),-1 (inactive),0.368 (inactive),0.661 (inactive),1.82 (inactive),1.04 (inactive),0.761 (inactive),-0.931,0.0526
C=C(COC)C(=O)CC[C@@H](OC(=O)c1ccccc1-c1ccccc1C(=O)O)c1ccccc1OCCO,-0.184,0.615,-0.248,-3.31,-3.75,-1.13,-0.305 (inactive),-0.88,-1.84,0.393 (inactive),0.078,-1.22 (inactive),-1.95 (inactive),-1.57 (inactive),2.1 (inactive),-0.341 (inactive),0.0796 (inactive),-0.129 (inactive),-1.81,0.261
C=CCOC(=O)[C@H]1[C@@H]2C(=O)O[C@@H](c3ccccc3)[C@@H](c3ccccc3)N2[C@@H](c2ccc(OCCOC(=O)[C@@H]3C[C@@H]4C(=O)N[C@@H](Cc5ccccc5)C(=O)N4[C@@H]3c3ccc(O)cc3)cc2)[C@]12C(=O)Nc1ccc(I)cc12,-1.29,-0.28,0.561,-0.325,-0.561,-2.14,0.687 (inactive),-0.398,-1.03,-0.454 (inactive),-0.654,2.3 (inactive),-1.06 (inactive),0.684 (inactive),2.75 (inactive),2.92 (inactive),-0.588 (inactive),-0.508 (inactive),-0.721,0.349
CCCCC(=C=CC[C@@H](O)c1ccc(OCCO)cc1)CCO,1.39,-0.0802,0.016,-0.64,0.796,0.0677,-0.214 (inactive),-0.0377,1.03,1.46 (inactive),1.02,-4.12 (inactive),1.54 (inactive),-2.3 (inactive),-0.0585 (inactive),0.271 (inactive),1.34 (inactive),0.672 (inactive),1.3,0.794
Cc1ccc(S[C@]2(C(=O)NCCN3CCOCC3)CC(=O)N(C(C)C)[C@@H]2c2ccc(CO)cc2I)cc1,2.91,0.557,2.66,-2.39,-1.47,1.64,0.604 (inactive),-1.01,-0.635,-1.13 (inactive),0.124,-3.26 (inactive),-2.29 (inactive),-2.11 (inactive),0.553 (inactive),-2.93 (inactive),1.16 (inactive),1.65 (inactive),-1.83,-0.0304

# Reference: PubChem BioAssay
